HEK cytotox: Cytotoxic Profiling in HEK 293 Cell Line of Diverse Libraries Using Quantitative High-Throughput Screening | HEK 293 viability, ATP luminescence (CellTiter-Glo), 48-72 h | Potency, µM (highest dose often 115 µM), usual class: inhibitors | hit rate 6.6% among 94,000; also: nearly all actives have a fitted effect of over 60% in size
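HEK 293 cells at 250 cells/well were exposed to compounds by pintool transfer for 48 or 72 hr at 37 degree Celsius, 5% CO2. Viability was read as ATP-coupled luminescence with CellTiter-Glo after 10 min at room temperature.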
NPR1 antag: Natriuretic polypeptide receptor (hNpr1) antagonism - Primary qHTS; Atrial natriuretic peptide receptor 1 (Homo sapiens), P16066; HEK293 hNpr1 GloSensor cGMP, ANP-stimulated luminescence; Potency, µM (titrated, usually from 46.3 µM), hits mostly inhibitors; hit rate 1.6% among 76,000; AID 1347048, 2019; calls by dose curve; also: nearly all actives have a fitted effect of over 60% in size
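Compound pre-incubated 30 min at room temperature on GloSensor-loaded HEK293 cells stably carrying hNpr1 and the pGS-40F cGMP biosensor. Stimulation uses hNppA at 0.1 nM final; luminescence is taken at baseline and 20 min post-agonist.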
NIH3T3 tox: Cytotoxic Profiling in NIH 3T3 Cell Line of Diverse Libraries Using Quantitative High-Throughput Screening; NIH 3T3 viability, CellTiter-Glo ATP luminescence, 48-72 h; Potency, µM (top dose mostly 96.7 µM), usual class: inhibitors; hit rate 4.3% among 94,000; AID 1345082, 2018; also: nearly all actives have a fitted effect of over 55% in size
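Cytotoxicity is measured as loss of cellular ATP: NIH 3T3 cells (400/well) are exposed to compound for 48 or 72 hr at 37 °C, then CellTiter-Glo luminescence is imaged after 10 min at room temperature.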
FLuc inh-1: Firefly luciferase inhibition profiling of diverse chemical library using quantitative high-throughput screening | Luciferin 4-monooxygenase (Photinus pyralis), P08659 | purified P. pyralis luciferase, luminescence, biochemical | Potency, µM (titrated, usually from 115 µM), most hits filed as inhibitors | hit rate 2.5% among 76,000 | AID 1347043, 2019; also: nearly all actives have a fitted effect of over 65% in size
Target sequence (P08659 whole entry, looked up): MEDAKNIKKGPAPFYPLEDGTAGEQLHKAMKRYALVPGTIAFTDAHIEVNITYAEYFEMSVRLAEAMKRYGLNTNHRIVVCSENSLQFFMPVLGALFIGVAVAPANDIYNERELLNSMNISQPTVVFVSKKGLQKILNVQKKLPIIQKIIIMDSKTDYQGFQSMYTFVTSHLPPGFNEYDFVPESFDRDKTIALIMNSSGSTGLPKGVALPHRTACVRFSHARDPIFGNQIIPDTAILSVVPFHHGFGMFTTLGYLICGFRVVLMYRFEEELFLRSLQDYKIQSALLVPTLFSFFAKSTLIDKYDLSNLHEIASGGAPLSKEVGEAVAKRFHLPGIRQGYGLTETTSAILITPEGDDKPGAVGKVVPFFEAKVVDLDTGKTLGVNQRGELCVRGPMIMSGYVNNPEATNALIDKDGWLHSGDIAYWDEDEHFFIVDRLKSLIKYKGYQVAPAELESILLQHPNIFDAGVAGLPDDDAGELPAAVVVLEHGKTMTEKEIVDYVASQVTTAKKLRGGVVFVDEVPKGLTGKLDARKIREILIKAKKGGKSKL
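Inhibitors were tested against purified firefly luciferase in a biochemical, low-substrate format (both substrates at 10uM) and luminescence measured with a CCD imager.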
FLuc SDR -ATP: Firefly luciferase (FLuc-C-HiBiT) SDR gain of signal screen - without ATP | shares compounds with FLuc inh-1 | Purified FLuc-C-HiBiT, Nano-Glo HiBiT luminescence, no ATP | Potency, µM (highest dose often 32.7 µM), hits mostly activators | hit rate 7.8% among 1,300 | AID 1963318, 2024; also: nearly all actives have a fitted effect of over 55% in size
FLuc SDR ATP: Firefly luciferase (FLuc-C-HiBiT) SDR gain of signal screen - plus ATP; AID 1963319, 2024; Potency, µM (series often up to 32.7 µM), hits mostly activators; hit rate 8.7% among 1,300; shares compounds with FLuc inh-1; purified FLuc-C-HiBiT + ATP, HiBiT complementation luminescence;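 also: signal reports ligand binding via conformational change of the enzyme rather than luciferase catalysis; nearly all actives have a fitted effect of over 55% in size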
FLuc inh-2: Firefly luciferase (FLuc-C-HiBiT) enzymatic inhibition screen - Functional assay. purified FLuc-C-HiBiT enzyme, luciferin luminescence. shares compounds with FLuc inh-1. hit rate 42% among 1,300. Potency, µM (doses to about 32.7 µM), usual class: inhibitors; also: nearly all actives have a fitted effect of over 70% in size
A number is an active result; . = inactive; ? = inconclusive; / = no result given. In the library only some 11% were active in any assay of this set; here they are far more common. Unless noted, calls follow the shape of the dose curve; as a rule, active = well fitted curve in the direction sought with a large enough effect; inconclusive = small, poorly fitted or top-dose-only effect, or another doubt; inactive = no such curve, though single readings can be large; an effect the other way counts as inactive or inconclusive.

SMILES	HEK cytotox	NPR1 antag	NIH3T3 tox	FLuc inh-1	FLuc SDR -ATP	FLuc SDR ATP	FLuc inh-2
Fc1ccc(-c2cc3c(cn2)CN(Cc2ccncc2)CCN3)cc1Cl	56.2µM	?	?	1.78µM	.	.	18µM
O=C(c1n[nH]c2ccccc12)N1CCC(Cc2nc(-c3ccccc3)n[nH]2)CC1	?	.	?	.	/	/	/
Cc1ccc(-c2cc3c(=O)n(CCNC(=O)c4ccccc4F)ccn3n2)c(C)c1	?	.	.	6.3µM	?	?	7µM
Cc1cc(F)ccc1NC(=O)c1csc2c1CCC(C)C2 (centres undefined)	/	/	/	/	.	.	?
COCCOc1ncccc1-c1noc([C@@H]2CCCN2C(C)C)n1	.	.	.	.	/	/	/
CN(C)C(=O)c1nc(-c2ccc(Cl)nc2)c2ccccn12	.	/	?	/	/	/	/
CCc1noc(-c2nc(-c3ccc4c(c3)OCO4)no2)n1	?	.	.	10µM	.	.	?
COc1ccc(NC(=O)Nc2nnc(C)s2)cc1	/	/	/	/	.	.	?
CCOc1ccc(NC(=O)Nc2cccc(C(=O)O)c2)cc1	/	/	/	/	4.4µM	0.007µM	0.0088µM
O=C(c1ccc(F)cc1)N1CCc2nc(-c3ccccc3)nc(-c3ccc(Cl)cc3)c2C1	?	.	?	.	/	/	/
COc1cccc(-n2nnc(-c3nc(-c4ccccc4F)no3)c2C)c1	/	/	/	/	.	?	5.6µM
COc1cccc(CNc2nc3ccccc3c3nc(-c4cccc(C)c4)nn23)c1	/	/	/	/	.	.	?
CN(C)[C@H]1CCCCN(C(=O)CCc2ccc(-c3ccc(Cl)cc3)[nH]2)C1	?	.	?	.	/	/	/
CNC(=O)c1cc(C)nc2onc(C3CCCN3C(=O)c3ccccc3)c12 (centres undefined)	.	/	.	/	/	/	/
O=S(=O)(c1ccc(F)cc1)N1CCC(OC2CCN(Cc3ccccc3)CC2)CC1	?	.	?	.	/	/	/
O=C(Nc1cccc(Br)c1)c1cc(-c2ccc3c(c2)OCCO3)on1	/	/	/	/	?	?	0.989µM
CCOc1ccc2nc(N(Cc3cccnc3)C(=O)c3cccs3)sc2c1	/	/	/	/	.	.	.
Cc1ccc(-c2ncc3c(n2)OCCN(Cc2ccc(F)cc2F)C3=O)cc1	.	?	?	3.16µM	.	.	.
O=C(O)c1ccccc1-c1noc(-c2ccccc2F)n1	/	/	/	/	.	?	?
CCN1CCN(CCNC(=O)c2cccc3c2CCN3C(=O)Nc2ccc(C)cc2)CC1	?	?	?	2µM	?	1.57µM	1.11µM
N#Cc1ccc(C(=O)Nc2ccccc2-c2nc3ccccc3s2)c(F)c1	/	/	/	/	.	.	.
CCN(CC1CCOCC1)C(=O)c1cccnc1SC/C=C/c1ccccc1	?	.	.	11.2µM	.	.	?
Fc1ccccc1Nc1nc(-c2ccccc2)no1	?	4.47µM	?	0.398µM	?	?	0.7µM
CCc1ccccc1Nc1nc(-c2cccc(OC)c2OC)no1	?	.	?	14µM	.	.	?
O=C(c1ccccn1)N1CCC(c2cc(-c3ccccc3)n[nH]2)CC1	?	.	.	.	/	/	/
SMILES	HEK cytotox	NPR1 antag	NIH3T3 tox	FLuc inh-1	FLuc SDR -ATP	FLuc SDR ATP	FLuc inh-2
CCOc1ccc(-c2cc3c(=O)n(CCNC(=O)c4cccc(N(C)C)c4)ccn3n2)cc1	?	.	.	2.51µM	.	?	3.94µM
c1ccc(-c2noc(-c3nc(C4CC4)no3)n2)cc1	?	?	.	2.5µM	.	.	?
O=C(CCC1CCN(C(=O)c2ccccc2Cl)CC1)NC1CC1	.	.	.	.	/	/	/
CN1C(=O)COC[C@@H]1[C@H](O)c1ccc(NC(=O)c2ccc3c(c2)OCO3)cc1	.	.	.	?	/	/	/
O=C([C@@H]1C[C@@H](O)[C@H](O)[C@@H]2NC(=S)N(c3ccc4c(c3)OCO4)[C@@H]21)N1CCOCC1	.	.	.	5µM	.	?	?
CCn1ccc(C(=O)N2CCC3(CC2)CC(N(C2CC2)S(=O)(=O)CC)CCO3)n1 (centres undefined)	.	/	?	/	/	/	/
O=C(NCCc1cnc[nH]1)c1nc(-c2ccccc2)cc2[nH]ccc12	?	.	?	.	/	/	/
O=C(Nc1n[nH]c2cc(-c3ccccc3)ccc12)C1CC1	/	/	/	/	.	.	?
Cc1ccccc1-c1noc(-c2ccc(N3CCCC3)c([N+](=O)[O-])c2)n1	/	/	/	/	.	?	?
c1csc(CN2CCC(Oc3ccccc3-c3nc(-c4cnccn4)no3)C2)c1 (centres undefined)	?	.	?	.	/	/	/
COc1cccc(-c2ccc(-c3nc(C4CCOC4)no3)o2)c1 (centres undefined)	?	.	?	4.47µM	.	.	?
CN1CCC2(C1)CN(Cc1ccccc1)c1ccc(C(=O)NC3COC3)cc12 (centres undefined)	?	.	.	.	/	/	/
Cc1noc(C)c1-c1cc2c(cc(-c3ccccc3)n2C)c(-c2cccnc2)n1	?	.	?	.	/	/	/
CN1C(=O)Cc2cc(C(=O)NC3CCCCC3)ccc21	.	.	.	.	/	/	/
CC(C)n1cc2cc(C(=O)Nc3ccc4c(c3)OCCO4)sc2c1	35µM	?	.	14µM	.	.	9.9µM
C=Cc1ccc(-c2nc3ccc(OC)cc3s2)cc1	/	/	/	/	12µM	?	0.44µM
Nc1ccc(C(=O)N2CCCn3nc(C(=O)Nc4ccccc4)cc3C2)cn1	?	.	.	7.1µM	?	?	?
COc1ccc(C(=O)N2CCCC3(CN[S+](=O)([O-])c4cccnc4N3)C2)cc1 (centres undefined)	.	/	.	/	/	/	/
COc1ccccc1NC(=O)NCC1CCN(Cc2cccnc2)C1 (centres undefined)	.	.	.	.	/	/	/
CSCC(=O)Nc1nn(-c2ccc(F)cc2)c2cccc(N3CCOCC3)c12	?	?	?	6.3µM	.	.	?
Cc1ncccc1C(=O)N1CCC(Oc2ccc(-c3noc(-c4ccccc4)n3)cc2)C1 (centres undefined)	?	11µM	?	7.1µM	.	.	?
CCc1ccc(Nc2nc(-c3ccccc3F)no2)cc1	?	13µM	?	2.5µM	.	.	6.2µM
O=C(CN1CCN(c2cc(C3CC(O)C3)ncn2)CC1)N1CCCC1 (centres undefined)	.	.	.	.	/	/	/
O=C(Nc1cnc(-c2ccccc2)nc1)C1CCCCC1	.	?	.	1µM	?	?	2µM
